According to PubChem BioAssay AID1986 (Sanford-Burnham Center for Chemical Genomics, 2009):
The campaign covered roughly 290,000 compounds. About 890 (0.31%) were called active. Rule as the data show it: active = inhibition mostly above about 52% (no sharp cut-off); inactive = mostly below about 76%. Only a selection was taken, and actives are over-represented in it overall.

Assay: cell-free HIV fusion peptide-binding blockers – biochemical, uHTS, fluorescence dequenching, primary screen (AID 1986)
Conditions: 30 min, stronger effect = higher value
[1] = measured here: repeat confirmation average inhibition, at 18.6 µM

## CCN(CC)CCCNC(=O)CNC(=S)N(CCCN1CCOCC1)Cc1cccs1
At 20 µM
  inhibition: -0.5% (inactive)

## CCOC(=O)c1cc2c(=O)n3cccc(C)c3nc2n(C)c1=N
At 20 µM
  inhibition: 59.9% (active)

## CCOC(=O)C1Cc2c([nH]c3ccccc23)CN1 (centres undefined)
At 20 µM
  inhibition: -0.5% (inactive)

## O=C1c2ccsc2SCCN1Cc1c(F)cccc1Cl
At 20 µM
  inhibition: -0.5% (inactive)

## COc1ccc(-n2c(O)c(/C=N/NS(=O)(=O)c3ccc(C)cc3)c3ccccc3c2=O)cc1OC
At 20 µM
  inhibition: 152% (inactive)

## O=C(O)Cn1c2c(c3ccccc31)CSc1ccc(Cl)cc1-2
At 20 µM
  inhibition: 54.6% (active)

## O=C(NC(=S)Nc1ccccc1[N+](=O)[O-])c1ccccc1
At 20 µM
  inhibition: -2.2% (inactive)

## Cc1cc(C)cc(OCC(=O)Nc2nc(-c3cccnc3)cs2)c1
At 20 µM
  inhibition: -0.2% (inactive)

## CCCNc1c(F)c(F)c2c(C)c3ccccc3nc2c1F
At 20 µM
  inhibition: 51.8% (active)
[1]
  inhibition: 159%

## O=C(c1cc(S(=O)(=O)N2CCCCC2)ccc1Cl)N1CCOCC1
At 20 µM
  inhibition: 0.1% (inactive)

## COC(=O)c1cc2c(C)c(C)c3ccccn3c-2c1C(=O)OC
At 20 µM
  inhibition: -1.6% (inactive)

## O=C(O)c1cccc(NC(=S)N/N=C/c2ccccc2OCc2ccc(Br)cc2)c1
At 20 µM
  inhibition: 65.6% (active)

## Cc1ccc(C)n1-c1ccc(C(=O)O)cc1
At 20 µM
  inhibition: -0.4% (inactive)

## CC1CC(=O)c2c(cc3c(-c4c(O)cc(O)c5c(O)c6c(cc45)OC(C)CC6=O)c(O)cc(O)c3c2O)O1 (centres undefined)
At 20 µM
  inhibition: 56.7% (active)

## C=CCOC(=O)c1cc(-c2ccc(/C=C3\C(=O)NC(=O)C(C#N)=C3C)o2)ccc1Cl
At 20 µM
  inhibition: -2.1% (inactive)

## O=C(Nc1ccncc1)C1CC1c1ccccc1 (centres undefined)
At 20 µM
  inhibition: -0.2% (inactive)

## CN(C)CCN(C(=O)/C=C/c1cccs1)c1nc2ccc(F)cc2s1
At 20 µM
  inhibition: -3.5% (inactive)

## COc1ccc(C(=O)C23CC4CC(C2)CC(C(=O)c2ccc(OC)cc2)(C4)C3)cc1
At 20 µM
  inhibition: -1.1% (inactive)

## Cc1c2ccccc2nc2c(F)c(NCCO)c(F)c(F)c12
At 20 µM
  inhibition: 23.4% (inactive)

## O=C(O)Cn1c2c(c3ccccc31)CCCC2
At 20 µM
  inhibition: -3.7% (inactive)

## CCOC(=O)c1c(C)n(C)c2c(C)cc(O)c(OC(=O)CC)c12
At 20 µM
  inhibition: 1.5% (inactive)

## Cc1cccc(Nc2nnc(SCC(=O)NCc3cccs3)s2)c1
At 20 µM
  inhibition: -0.3% (inactive)

## COc1cccc(/C=N/NC(=S)Nc2cccc(C(=O)O)c2)c1O
At 20 µM
  inhibition: 7.9% (inactive)

## N#Cc1c(NC(=O)CSc2nc(N)cc(=O)[nH]2)sc2c1CCCC2
At 20 µM
  inhibition: 0.4% (inactive)

## COC(=O)Cc1cccc2c(=O)c3ccccc3oc12
At 20 µM
  inhibition: -2% (inactive)

## COc1cccc(/C=N\NC(C)=O)c1OC/C=C/c1ccccc1
At 20 µM
  inhibition: 0.3% (inactive)

## Cc1cccn2c(=O)c3cc(C(=O)NCc4cccnc4)c(=N)n(C)c3nc12
At 20 µM
  inhibition: -1.4% (inactive)

## O=C(O)CCCCCNC(=O)c1ccc(C(=O)NCCCCCC(=O)O)cc1
At 20 µM
  inhibition: 0.3% (inactive)

## CC(C)NC(=O)c1ccc(CN2CCC(Cc3ccccc3)CC2)cc1
At 20 µM
  inhibition: -0.1% (inactive)

## O=C1NN(c2cccc(Br)c2)C(=O)/C1=C/c1ccc(-c2cc([N+](=O)[O-])ccc2O)o1
At 20 µM
  inhibition: 56.9% (active)

## Cc1cc(C)c2nc(N3CCC(C(=O)NCCCN4CCCC4=O)CC3)sc2c1
At 20 µM
  inhibition: -0.6% (inactive)

## COc1cc(N2CCCC2)c(OC)cc1/C=C(/C#N)c1cccc(Br)c1
At 20 µM
  inhibition: 51.2% (active)
[1]
  inhibition: 65.1%

## CC(=O)Nc1sc(N/N=C/c2ccccc2)nc1-c1ccc(C)cc1
At 20 µM
  inhibition: 0.1% (inactive)

## COc1cc([N+](=O)[O-])ccc1NC(=O)NCc1ccccn1
At 20 µM
  inhibition: -3.2% (inactive)

## O=C(Nc1ccc([N+](=O)[O-])cn1)C1CC2CCC1C2 (centres undefined)
At 20 µM
  inhibition: 1.2% (inactive)

## CC(C)OC(=O)c1cccc2c1C(=O)c1ccccc1-2
At 20 µM
  inhibition: -0.7% (inactive)

## CC1=C(C#N)C(=O)NC(=O)/C1=C/c1ccc(-c2ccc(S(N)(=O)=O)cc2)o1
At 20 µM
  inhibition: 46.5% (inactive)

## O=C(O)c1cc(-c2ccco2)nn1-c1cccc(Cl)c1
At 20 µM
  inhibition: 74.3% (active)

## COC(=O)c1cc(S(=O)(=O)NCC2CCN(Cc3cccc(Cl)c3)CC2)c[nH]1
At 20 µM
  inhibition: -0.3% (inactive)

## O=C1CC(NNC(=O)c2ccccc2)C(=O)N1 (centres undefined)
At 20 µM
  inhibition: -0.3% (inactive)

## C[C@@H]1Cc2c(O)c(O)cc(O)c2C(=O)O1
At 20 µM
  inhibition: 27.3% (inactive)

## C=CCNC(=O)N[C@@H](Cc1ccccc1)C(=O)OC
At 20 µM
  inhibition: -0.9% (inactive)

## O=C(O)c1cc(-c2ccco2)nn1-c1ccc(Cl)cc1
At 20 µM
  inhibition: 72.4% (inactive)
[1]
  inhibition: 4.8%

## CCCCC(CCC(=O)O)(C(=O)OCC)c1csc(Nc2ccc(C)cc2)n1 (centres undefined)
At 20 µM
  inhibition: 13.4% (inactive)

## CC(C)(C)N/N=C/c1c(O)n(-c2ccc(Cl)cn2)c(=O)c2ccccc12
At 20 µM
  inhibition: 4% (inactive)

## COc1cc(N2CCCC2)c(OC)cc1/C=C(/C#N)c1cccc(F)c1
At 20 µM
  inhibition: 57.2% (active)

## Cc1ccc(NS(=O)(=O)c2cc(C(=O)N3CCN(C)CC3)ccc2C)cc1
At 20 µM
  inhibition: -0.2% (inactive)

## CCOc1ccc(/C=C/C2=Cc3c(sc(NC(=O)CSc4n[nH]c(N)n4)c3C#N)C(C)(C)C2)cc1
At 20 µM
  inhibition: 62.3% (active)

## Cc1c2ccccc2nc2c(F)c(NC(C)C)c(F)c(F)c12
At 20 µM
  inhibition: 36.2% (inactive)

## CC(=O)Nc1sc(N/N=C\c2ccc(O)cc2)nc1-c1cccs1
At 20 µM
  inhibition: -0.1% (inactive)

## CCOC(=O)c1cc2c(=O)n3cccc(C)c3nc2n(Cc2ccccc2Cl)c1=N
At 20 µM
  inhibition: -3.9% (inactive)

## O=C(c1cccnc1)N1CCN(Cc2ccc3c(c2)OCO3)CC1
At 20 µM
  inhibition: 2.7% (inactive)

## O=C(O)c1cccc(NC(=S)N/N=C/c2cccc(O)c2)c1
At 20 µM
  inhibition: 1.3% (inactive)

## CCOc1ccc(NC(=O)CSc2ncn[nH]2)c([N+](=O)[O-])c1
At 20 µM
  inhibition: 0.8% (inactive)

## CCN(CC)c1ccc(/C=C(\C#N)c2ccccn2)cc1
At 20 µM
  inhibition: 19.5% (inactive)

## CN(C)CCCN(C(=O)/C=C/c1cccs1)c1nc2c(F)cccc2s1
At 20 µM
  inhibition: 0.3% (inactive)

## Cc1ccsc1/C=C/C1=Cc2c(sc(NC(=O)CSc3n[nH]c(N)n3)c2C#N)C(C)(C)C1
At 20 µM
  inhibition: 2.6% (inactive)

## Cc1ccc(/C=C/C2=Cc3c(sc(NC(=O)CSc4n[nH]c(N)n4)c3C#N)C(C)(C)C2)o1
At 20 µM
  inhibition: 149% (inactive)

## CSc1cccc(NC(=O)c2nnn(Cc3ccccc3)c2N)c1
At 20 µM
  inhibition: -1.1% (inactive)

## COC(=O)[C@H](Cc1ccccc1)NC(=O)N1Cc2ccccc2C[C@H]1C(=O)OC
At 20 µM
  inhibition: 1.3% (inactive)

## O=c1c2ccccc2c(/C=N/NS(=O)(=O)c2ccccc2)c(O)n1-c1ccccn1
At 20 µM
  inhibition: 109% (active)
[1]
  inhibition: 78.3%

## O=C(CCS(=O)(=O)c1ccc2c(c1)NC(=O)CO2)NCCc1ccc(Cl)cc1
At 20 µM
  inhibition: 0.2% (inactive)

## COc1c(O)cc2c(c1O)C(=O)CC(c1ccccc1)O2 (centres undefined)
At 20 µM
  inhibition: -1.5% (inactive)

## O=C1/C(=C/c2ccncc2)SC(=S)N1N1CCOCC1
At 20 µM
  inhibition: -1.3% (inactive)

## O=C(c1cc(-c2ccco2)nn1-c1cccc(Cl)c1)N1CCCCC1
At 20 µM
  inhibition: 15% (inactive)

## CCCOc1cccc(C(=O)N/N=C/c2ccoc2)c1
At 20 µM
  inhibition: 0.4% (inactive)

## COc1cc(N2CCCC2)c(OC)cc1/C=C(/C#N)c1ccc(F)cc1
At 20 µM
  inhibition: 15.6% (inactive)

## CCN(CC)CCN(Cc1cc2cc3c(cc2[nH]c1=O)OCCO3)C(=S)NC
At 20 µM
  inhibition: 2.5% (inactive)

## N#C/C(=C/c1ccc(N2CCCCC2)cc1)c1cccc(F)c1
At 20 µM
  inhibition: 1.6% (inactive)

## CCN(CC)c1ccc(/C=C(\C#N)c2nc(-c3cccs3)c(NC(C)=O)s2)cc1
At 20 µM
  inhibition: 122% (active)

## CCOC(=O)c1cc(-c2cccs2)nc2c1c(C)nn2-c1ccccn1
At 20 µM
  inhibition: -2.7% (inactive)

## Cc1c(C(=O)N2CCCC2)sc(NC(=O)c2cccs2)c1C#N
At 20 µM
  inhibition: 3.6% (inactive)

## Cc1cc2c(n1-c1ccc(C(=O)O)cc1)CCCCC2
At 20 µM
  inhibition: 57.7% (active)

## Cc1occc1-c1nnc(SCC(=O)N2CCN(c3ccccc3F)CC2)n1C
At 20 µM
  inhibition: 0.2% (inactive)

## O=C1NN(c2ccccc2)C(=O)/C1=C\c1ccc(-c2cc([N+](=O)[O-])ccc2O)o1
At 20 µM
  inhibition: 53.6% (inactive)
[1]
  inhibition: 15%

## O=C(CNC(=O)c1ccccc1Br)N/N=C/c1cccnc1
At 20 µM
  inhibition: 0.5% (inactive)

## Cc1ccc(-c2cc3c(n2-c2ccc(C(=O)O)cc2)CCCC3=O)cc1
At 20 µM
  inhibition: 9.8% (inactive)

## O=C(O)Cn1c2ccccc2c2ccccc21
At 20 µM
  inhibition: -1% (inactive)

## CC(=O)Nc1sc(/C(C#N)=C\c2cccc(Cl)c2)nc1-c1ccc(C)cc1
At 20 µM
  inhibition: 61.1% (active)
[1]
  inhibition: 75.8%

## CC1=NN(c2ccc(C)cc2)C(=O)/C1=C/c1ccc(-c2cc([N+](=O)[O-])ccc2O)o1
At 20 µM
  inhibition: 45.2% (inactive)

## CCOC(=O)c1cc(-c2ccc(/C=C3/C(=O)NC(=O)C(C#N)=C3C)o2)ccc1Cl
At 20 µM
  inhibition: 65.1% (active)

## CC(C)OC(=O)c1c2c(n3ccccc13)C(=O)c1ccccc1C2=O
At 20 µM
  inhibition: 103% (active)

## Cc1ccc(NC(=O)CSc2nncn2-c2ccccn2)cc1Cl
At 20 µM
  inhibition: 1.2% (inactive)

## CCOC(=O)C1CCN(C(=O)COc2ccc(S(=O)(=O)NC(C)C)cc2Cl)CC1
At 20 µM
  inhibition: -0.9% (inactive)

## CCN(CC)S(=O)(=O)c1cc(NS(=O)(=O)c2cccc(C(=O)O)c2)ccc1C
At 20 µM
  inhibition: 1.4% (inactive)

## COc1cc(N2CCCC2)c(OC)cc1/C=C(/C#N)c1ccc(Br)cc1
At 20 µM
  inhibition: -0.2% (inactive)

## COc1ccccc1NC(=O)N(Cc1cc2cc(OC)c(OC)cc2[nH]c1=O)CC1CCCO1 (centres undefined)
At 20 µM
  inhibition: -1.5% (inactive)

## CC(=O)Nc1sc(N/N=C/c2ccc(C)cc2)nc1-c1ccc(C)cc1
At 20 µM
  inhibition: -3% (inactive)

## COc1cc(/C=N/NC(=S)NCCN2CCOCC2)cc(OC)c1OC
At 20 µM
  inhibition: -0.8% (inactive)

## CN(C)CCN(C(=O)/C=C/c1cccs1)c1nc2c(F)cc(F)cc2s1
At 20 µM
  inhibition: 56.7% (active)

## COc1ccc2cc(CN(CC3CCCO3)S(=O)(=O)c3ccccc3)c(=O)[nH]c2c1 (centres undefined)
At 20 µM
  inhibition: 1.4% (inactive)

## N#C/C(=C/c1ccc(N2CCCCCC2)o1)c1cccc(F)c1
At 20 µM
  inhibition: 3.6% (inactive)

## c1ccc(Cn2c[n+](Cc3ccccc3)cn2)cc1
At 20 µM
  inhibition: -1.5% (inactive)
